Mito fusion yeast: mitochondrial division inhibition or fusion activation. S. cerevisiae fusion-defective mutant growth rescue, CellTiterGlo 48 h. Potency, µM (doses to about 46.1 µM), actives largely listed as activators. actives 0.23% (n = 320,000); further: nearly all actives have a fitted effect of over 45% in size
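Compounds are tested for their ability to restore growth of mitochondrial fusion-defective yeast strains at non-permissive 37C in YPEG medium over 48 hours. Viability is quantified by luciferase luminescence.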
Abeta rescue: A-beta toxicity reversal in yeast | yeast expressing A-beta42, growth rescue, OD600, 48 h; response scale: 0% DMSO, 100% iron-clioquinol control | Potency, µM (top dose mostly 46.1 µM), actives largely listed as activators | actives 0.063% (n = 410,000); further: nearly all actives have a fitted effect of over 55% in size
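Yeast growth medium received pinned compounds, then yeast cells expressing toxic A-beta were added; plates incubated at 30 C for 48 hr. Growth read as absorbance at 600 nm, normalized to DMSO and equimolar FeCl3 plus clioquinol controls.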
aSyn rescue: inhibitors of alpha-synuclein toxicity in yeast | Potency, µM (top dose mostly 46.1 µM), most hits filed as activators | Yeast expressing alpha-synuclein, growth rescue, BacTiter-Glo, 24 h | actives 0.14% (n = 370,000) | AID 652106; further: nearly all actives have a fitted effect of over 65% in size
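Readout is rescue of growth in alpha-synuclein-expressing yeast, so inhibitors of toxicity appear as activators. Growth after 24 hr at 30 deg C in galactose medium is quantified by luminescence.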
FUS yeast rescue: rescues growth of FUS-expressing yeast. S. cerevisiae FUS-expressing, growth rescue, OD600, 24 h. Potency, µM (highest dose often 76.6 µM), most hits filed as activators. actives 0.24% (n = 390,000). AID 1347120; further: nearly all actives have a fitted effect of over 55% in size
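Galactose (2%) drives FUS expression in yeast precultured in raffinose; seeding density OD 0.005. Test compounds incubated 24hr at 30C and 99% humidity before absorbance at 600 nm was measured.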
TDP-43 yeast inh: inhibitors of TDP-43 toxicity in yeast | TDP-43 expressing yeast growth rescue, BacTiter-Glo, 24 h | actives 1.8% (n = 410,000) | Potency, µM (highest dose often 46.1 µM), usual class: activators; further: nearly all actives have a fitted effect of over 50% in size
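Yeast cells expressing TDP-43 under galactose induction are exposed to compounds for 24 hr at 30 deg C. BacTiter-Glo luminescence measures growth, so protective compounds score as activators.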
Numbers stand for hits; [ ] = remark or other dose. This is a sample that favours compounds with a hit; in the whole collection about 2.2% have one here. The call rests on the fitted dose curve; in most records, active means well fitted curve in the direction sought with a large enough effect; inconclusive means small, poorly fitted or top-dose-only effect, or another doubt; inactive means no such curve, though single readings can be large; an effect the other way counts as inactive or inconclusive.

Results for Cc1ccc(CNC(=O)Cn2ccn(-c3ccc(F)c(F)c3)c(=O)c2=O)cc1 ?
Abeta rescue: inactive; FUS yeast rescue: inactive; TDP-43 yeast inh: inactive

Results for Nc1cc2c(cc1C(=O)c1cccc(Br)c1)OCCO2 ?
Mito fusion yeast: inactive; Abeta rescue: inactive; aSyn rescue: inactive; FUS yeast rescue: inactive; TDP-43 yeast inh: 14.1µM

What do the screens show for `Fc1ccc(C2=CC(c3ccc(Br)o3)n3ncnc3N2)cc1` (stereo not given)?
Mito fusion yeast: inactive; Abeta rescue: inactive; aSyn rescue: inactive; TDP-43 yeast inh: 18µM

What do the screens show for `O=C(NCc1ccccc1F)c1ccc2c(c1)OCCO2`?
Mito fusion yeast: inactive; Abeta rescue: inconclusive; aSyn rescue: inactive; FUS yeast rescue: inactive; TDP-43 yeast inh: 14µM

How did NC(=O)COC(=O)c1c2c(nc3ccccc13)CCCC2 do in these assays?
Mito fusion yeast: inactive; Abeta rescue: inactive; aSyn rescue: inactive; FUS yeast rescue: inactive; TDP-43 yeast inh: inactive

How did CC(=O)NC(=S)NNC(=O)C(c1ccccc1)c1ccccc1 do in these assays?
Mito fusion yeast: inactive; Abeta rescue: inactive; aSyn rescue: 22.4µM; FUS yeast rescue: inactive; TDP-43 yeast inh: 17.8µM

How did COc1ccc(-c2onc(C)c2C)cc1S(=O)(=O)NCc1ccco1 do in these assays?
Abeta rescue: inactive; FUS yeast rescue: inactive; TDP-43 yeast inh: inactive

How did CC1(C(=O)Nc2cccc(OC(F)(F)F)c2)Cc2c(-c3ccc4c(c3)OCO4)ccnc2O1 (stereo not given) do in these assays?
Abeta rescue: inactive; aSyn rescue: 3.55µM; FUS yeast rescue: inactive; TDP-43 yeast inh: inactive

What do the screens show for `CCN(CCO)c1ncnc2c1sc1nc(CC(C)C)c3c(c12)CC(C)(C)OC3`?
Mito fusion yeast: inactive; Abeta rescue: inactive; aSyn rescue: inactive; FUS yeast rescue: inconclusive; TDP-43 yeast inh: 17.8µM

How did CC(C)C[C@H](NC(=O)c1nc[nH]c1C(=O)NC1CCN(C(=O)OC(C)(C)C)CC1)C(=O)OC(C)(C)C do in these assays?
Mito fusion yeast: inactive; Abeta rescue: inactive; aSyn rescue: inactive; FUS yeast rescue: 14.1µM; TDP-43 yeast inh: inactive

Results for Cc1[nH]c(=O)[nH]c(=O)c1S(=O)(=O)N1CCN(c2ccccc2Cl)CC1 ?
Abeta rescue: inactive; FUS yeast rescue: inactive; TDP-43 yeast inh: inactive

How did CC1(C)Cc2c(sc3nnn(CC(=O)Nc4ccccc4)c(=O)c23)CO1 do in these assays?
Mito fusion yeast: inactive; Abeta rescue: inactive; aSyn rescue: inactive; FUS yeast rescue: inactive; TDP-43 yeast inh: inactive

What do the screens show for `CCCCNC(=O)C[C@@H]1C[C@@]2(C(=O)OCC)CCCC=C2N(CCC2=CCCCC2)C1=O`?
Abeta rescue: inactive; aSyn rescue: inactive; FUS yeast rescue: inactive; TDP-43 yeast inh: 35.5µM

Results for Cc1ccc(CSC2=NC(C)(C)Nc3ccccc32)c(C)c1 ?
Abeta rescue: inactive; FUS yeast rescue: inactive; TDP-43 yeast inh: inconclusive

What do the screens show for `Oc1ccc(Oc2ncc(Cl)cc2Cl)cc1`?
Mito fusion yeast: inactive; Abeta rescue: inactive; aSyn rescue: inactive; TDP-43 yeast inh: 8.9µM

Results for CCCCOc1ccc(CNC(=O)CN2CCSc3ccccc32)cc1 ?
Abeta rescue: inconclusive; aSyn rescue: inconclusive; FUS yeast rescue: inconclusive; TDP-43 yeast inh: 35µM

Results for CC1CCN(c2ccc(C(=O)O)cc2NS(=O)(=O)c2cccc3cccnc23)CC1 ?
FUS yeast rescue: inactive

What do the screens show for `COc1ccccc1-c1cc2nc(NCCOc3ccccc3)ccn2n1`?
Abeta rescue: inactive; aSyn rescue: inactive; FUS yeast rescue: inactive; TDP-43 yeast inh: 25.1µM

Results for Clc1nc2c(-c3ccccc3)nnn2c2ccccc12 ?
Mito fusion yeast: inactive; Abeta rescue: inactive; aSyn rescue: inactive; FUS yeast rescue: inactive; TDP-43 yeast inh: 6.31µM

Results for Cc1cccc(NC(=O)CSc2cccc3cccnc23)c1 ?
Mito fusion yeast: inactive; Abeta rescue: inactive; aSyn rescue: inconclusive; FUS yeast rescue: inactive; TDP-43 yeast inh: inconclusive

Results for O=C(OC12CCCN(C1)/C(=C/c1cccnc1)C2)c1ccco1 (stereo not given) ?
FUS yeast rescue: inactive

How did Cc1ccccc1-c1nc(CN2CCC(C(=O)NCc3ccc(F)cc3)CC2)c(C)o1 do in these assays?
Abeta rescue: inactive; FUS yeast rescue: inactive; TDP-43 yeast inh: inactive

How did Cc1ccc(-c2nonc2NC(=O)c2ccco2)cc1 do in these assays?
Mito fusion yeast: inactive; aSyn rescue: inactive; FUS yeast rescue: inactive; TDP-43 yeast inh: 25.1µM

What do the screens show for `COC(=O)c1ccc2c(C)c(C(C)(C)O)[nH]c2c1`?
Mito fusion yeast: inactive; Abeta rescue: inactive; aSyn rescue: inactive; FUS yeast rescue: inactive; TDP-43 yeast inh: inactive

How did Brc1ccc(OCc2nc(-c3ccccn3)n[nH]2)cc1 do in these assays?
Mito fusion yeast: inactive; Abeta rescue: inactive; aSyn rescue: inconclusive; FUS yeast rescue: inactive; TDP-43 yeast inh: 16µM

How did Cc1ccccc1CSc1nnc(-c2cccs2)n1Cc1ccco1 do in these assays?
Mito fusion yeast: inactive; Abeta rescue: inactive; aSyn rescue: inactive; FUS yeast rescue: inactive; TDP-43 yeast inh: inactive

How did Cc1c(Cl)cccc1NC(=S)N=Nc1c(O)n(CN2CCOCC2)c2ccccc12 do in these assays?
Mito fusion yeast: inconclusive; Abeta rescue: 22µM; aSyn rescue: inactive; FUS yeast rescue: inactive; TDP-43 yeast inh: inactive

What do the screens show for `CO[C@H]1/C=C\O[C@@]2(C)Oc3c(C)c(O)c4c(O)c(c(C=NN5CCN(C6CCCC6)CC5)c(O)c4c3C2=O)NC(=O)C(C)=CC=C[C@H](C)[C@H](O)[C@@H](C)[C@@H](O)[C@@H](C)[C@H](OC(C)=O)[C@H]1C`?
aSyn rescue: inactive

How did O=S(=O)(Nc1ccc(F)c(Cl)c1)c1ccc(Br)s1 do in these assays?
Abeta rescue: inactive; FUS yeast rescue: inactive; TDP-43 yeast inh: inconclusive

Results for Nc1c(C(=O)N/N=C/c2ccc([N+](=O)[O-])cc2)cnn1-c1ccccc1 ?
Mito fusion yeast: inactive; Abeta rescue: inactive; aSyn rescue: inactive; FUS yeast rescue: inactive; TDP-43 yeast inh: inactive

Results for COC(=O)N1C(=O)[C@](c2ccc(Cl)cc2)(C(C)C)N1C(=O)OC ?
Mito fusion yeast: inactive; Abeta rescue: inactive; aSyn rescue: inactive; FUS yeast rescue: inactive; TDP-43 yeast inh: 35µM

What do the screens show for `Cc1cccc(Nc2nnc(SCC(=O)Nc3ccccc3[N+](=O)[O-])s2)c1C`?
Mito fusion yeast: inactive; Abeta rescue: inactive; aSyn rescue: inactive; TDP-43 yeast inh: 13µM

What do the screens show for `CCc1ccc(C2NC(=S)NC3=C2C(=O)N(c2ccccc2OC)C(c2ccc(CC)cc2)N3)cc1` (stereo not given)?
Mito fusion yeast: inactive; Abeta rescue: inactive; aSyn rescue: inactive; FUS yeast rescue: inconclusive; TDP-43 yeast inh: inactive

What do the screens show for `O=C(c1cc(F)ccc1F)N1CCCC(c2nc(-c3cccs3)no2)C1` (stereo not given)?
FUS yeast rescue: inactive

What do the screens show for `COc1cc(/C=N/Nc2nc(Nc3ccccc3)nc(-n3nc(C)cc3C)n2)cc(OC)c1OC`?
Mito fusion yeast: inactive; Abeta rescue: inconclusive; aSyn rescue: inactive; FUS yeast rescue: inconclusive; TDP-43 yeast inh: inactive[0.397 µM]
